{
  "source": "PubChem BioAssay (NCATS)",
  "note": "Records with an inconclusive call do not appear. Values without a mark were called inactive. Active and inactive are the calls of the source. Calls come from the whole dose curve; as a rule, active = well fitted curve in the direction sought with a large enough effect; inconclusive = small, poorly fitted or top-dose-only effect, or another doubt; inactive = no such curve, though single readings can be large; an effect the other way counts as inactive or inconclusive.",
  "data": [
    {"assay": "Quantitative High-Throughput drug screen in 47 multiple myeloma cell lines against the NCATS MIPE library collection: KMM1_JCRB cell viability assay (AID 1918960); note: nearly all actives have a fitted effect of over 30% in size; note: potency is the fitted concentration of half-maximal effect", "details": "KMM1 myeloma viability, CellTiter-Glo ATP luminescence, 48 h; series mostly up to 45.8 µM; viability (% of DMSO): at the top concentration", "outline": "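Myeloma cells at 500 per well in 1536-well format treated with MIPE 4.0 library by pin transfer for 48 h at 37C, 5% CO2. Viability from ATP luminescence (CellTiter-Glo), normalized to DMSO (100%) and media-only (0%) wells.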", "values": [
      {"compound": "COc1cc2ncn(-c3cc(OCc4ccccc4S(C)(=O)=O)c(C#N)s3)c2cc1OC", "viability (% of DMSO)": "75.3%"},
      {"compound": "CCNC(=O)Nc1ccc(Oc2ncnc(N)c2C=NOC)cc1Cl", "Potency": "4.69 µM (active)"},
      {"compound": "CN[C@H]1[C@@H](O[C@@H]2[C@H](O[C@@H]3[C@@H](O)[C@@H](O)[C@@H](N=C(N)N)[C@@H](O)[C@@H]3N=C(N)N)O[C@H](C)[C@@]2(O)C=O)O[C@@H](CO)[C@@H](O)[C@H]1O", "viability (% of DMSO)": "112% [at 15.3 µM]"}
    ]},
    {"assay": "Quantitative High-Throughput drug screen in 47 multiple myeloma cell lines against the NCATS MIPE library collection: KHM11_PLB cell viability assay (AID 1918962); note: nearly all actives have a fitted effect of over 35% in size", "details": "KHM11 myeloma cell viability, CellTiter-Glo ATP luminescence, 48 h; series mostly up to 45.8 µM; viability, % of DMSO control: at the top concentration", "outline": "(§1)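 Inhibition of cell viability is measured here. Each line was plated at 500 cells per well, treated with MIPE 4.0 drugs, kept 48 hours at 37C, then assayed for ATP content by CellTiter-Glo luminescence.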", "values": [
      {"compound": "NC[C@H]1O[C@H](O[C@@H]2[C@@H](O)[C@@H](O[C@H]3O[C@H](CO)[C@@H](O)[C@H](N)[C@@H]3O)[C@H](N)C[C@@H]2N)[C@H](O)[C@@H](O)[C@H]1O", "viability, % of DMSO control": "80%"},
      {"compound": "C[C@@H]1[C@H](C)CC[C@]2(C(=O)O)CC[C@]3(C)C(=CC[C@@H]4[C@@]5(C)CC[C@H](O)C(C)(C)[C@H]5CC[C@]43C)[C@@H]12", "viability, % of DMSO control": "76.4% [at 92.2 µM]"},
      {"compound": "COc1cc2ncn(-c3cc(OCc4ccccc4S(C)(=O)=O)c(C#N)s3)c2cc1OC", "viability, % of DMSO control": "92.2%"}
    ]},
    {"assay": "Quantitative High-Throughput drug screen in 47 multiple myeloma cell lines against the NCATS MIPE library collection: JIM3_ECACC cell viability assay (AID 1918963; note: nearly all actives have a fitted effect of over 35% in size; note: potency is the fitted concentration of half-maximal effect)", "details": "JIM3 myeloma viability, CellTiter-Glo ATP, 48 h; series mostly up to 45.8 µM; viability, percent of control: at the top concentration", "outline": "as §1", "values": [
      {"compound": "CC1CCN(c2cc(N3CCN(C)CC3)ccc2NC(=O)c2cc(C#N)c[nH]2)CC1", "viability, percent of control": "116%"},
      {"compound": "COc1cc2nccc(Oc3ccc(NC(=O)Nc4ccc(F)cc4F)c(F)c3)c2cc1OC", "viability, percent of control": "98.2%"},
      {"compound": "CC[C@H](CC#N)OC(=O)N[C@@H](C)c1cccc(NC(=O)Nc2ccc(-c3cnco3)c(OC)c2)c1", "Potency": "1.32 µM (active)"},
      {"compound": "COc1ccc(-c2nc3ccc(C4=NNC(=O)CC4C)cc3[nH]2)cc1", "note": "(centres undefined)", "viability, percent of control": "122%"},
      {"compound": "CC(C)CN(C[C@@H](O)[C@H](Cc1ccccc1)NC(=O)O[C@H]1CO[C@H]2OCC[C@H]21)S(=O)(=O)c1ccc(N)cc1", "Potency": "13.2 µM (active)"},
      {"compound": "COc1cc([C@H]2Oc3cc([C@H]4Oc5cc(O)cc(O)c5C(=O)[C@H]4O)ccc3O[C@H]2CO)ccc1O", "Potency": "16.6 µM (active)"},
      {"compound": "CCN1C[C@H](C)n2c(c(O)c3c(=O)n(Cc4ccc(F)c(Cl)c4)nc(C(=O)NC)c32)C1=O", "viability, percent of control": "113%"},
      {"compound": "CCCCCOC(=O)Nc1nc(=O)n([C@@H]2O[C@H](C)[C@@H](O)C2O)cc1F", "note": "(some centres undefined)", "viability, percent of control": "101%"},
      {"compound": "Clc1ccc(COC(Cn2ccnc2)c2ccc(Cl)cc2Cl)c(Cl)c1", "note": "(centres undefined)", "Potency": "20.9 µM (active)"},
      {"compound": "CN(C)c1ccc(-c2nc3ncc(Cl)c(N4CCN(CC(=O)Nc5nccs5)CC4)c3[nH]2)cc1", "Potency": "3.32 µM (active)"},
      {"compound": "CN1[C@H]2CC[C@H]1CC(OC(=O)c1c[nH]c3ccccc13)C2", "note": "(some centres undefined)", "viability, percent of control": "92.6%"},
      {"compound": "COc1cc(F)c(C(C)C)cc1-c1ccc(C(F)(F)F)cc1CN1C(=O)O[C@H](c2cc(C(F)(F)F)cc(C(F)(F)F)c2)[C@@H]1C", "viability, percent of control": "106%"},
      {"compound": "CC[C@H](C)C(=O)O[C@H]1C[C@H](O)C=C2C=C[C@H](C)[C@H](CC[C@@H](O)C[C@@H](O)CC(=O)O)[C@H]21", "viability, percent of control": "108%"},
      {"compound": "O=C(CO)N1CCC(c2[nH]nc(-c3ccc(Cl)cc3)c2-c2ccncn2)CC1", "viability, percent of control": "106%"},
      {"compound": "C#CCN(C)CC1=Cc2ccccc2Oc2ccccc21", "viability, percent of control": "83.3%"},
      {"compound": "CC(C)(C)c1[nH]cnc1C=c1[nH]c(=O)c(=Cc2ccccc2)[nH]c1=O", "viability, percent of control": "3.61% [at 92.2 µM]"},
      {"compound": "CN1CCN(c2cccc(Nc3nc4c(-c5ccc(S(C)(=O)=O)cc5)cccn4n3)c2)CC1", "Potency": "2.96 µM (active)"},
      {"compound": "COc1ccc(-c2oc3c(CC=C(C)C)c(O)cc(O)c3c(=O)c2O)cc1", "viability, percent of control": "138%"},
      {"compound": "CCCCCCCCCCCCCC(=O)N[C@H](CO)[C@H](O)c1ccc([N+](=O)[O-])cc1", "Potency": "26.4 µM (active)"},
      {"compound": "CC(C)=CCCC(C)=CCCC(C)=CCCC(C)=CCCC(C)=CCCC(C)=CCCC(C)=CCCC(C)=CCCC(C)=CCO", "viability, percent of control": "119%"},
      {"compound": "C=CCc1cccc(C=NNC(=O)CN2CCN(Cc3ccccc3)CC2)c1O", "Potency": "23.5 µM (active)"},
      {"compound": "O=C(NC[C@H](O)CO)c1ccncc1Nc1ccc(I)cc1F", "Potency": "14.8 µM (active)"},
      {"compound": "COc1ccnc(CS(=O)c2nc3ccc(OC(F)F)cc3[nH]2)c1OC", "note": "(centres undefined)", "viability, percent of control": "102%"},
      {"compound": "CNC(=O)c1cc(COc2nnc(Nc3ccc(Cl)cc3)c3ccoc23)ccn1", "viability, percent of control": "112%"},
      {"compound": "CC[C@H]1OC(=O)[C@H](C)[C@@H](O[C@H]2C[C@@](C)(OC)[C@@H](O)[C@H](C)O2)[C@H](C)[C@@H](O[C@@H]2O[C@H](C)C[C@H](N(C)C)[C@H]2O)[C@](C)(O)C[C@H](C)C(=NOCOCCOC)[C@H](C)[C@@H](O)[C@]1(C)O", "viability, percent of control": "87.3%"},
      {"compound": "COc1ccc(-c2cc(=O)c3c(O)cc(O[C@@H]4O[C@H](CO[C@@H]5O[C@@H](C)[C@H](O)[C@@H](O)[C@@H]5O)[C@@H](O)[C@H](O)[C@@H]4O)cc3o2)cc1O", "Potency": "16.6 µM (active)"},
      {"compound": "CN[C@@H](C)[C@H]1[C@H](O)C[C@@]2(C)[C@@H]3CC[C@H]4C(C)(C)[C@@H](NC)CC[C@@]45C[C@@]35CC[C@]12C", "viability, percent of control": "115%"},
      {"compound": "CC1C(=O)OC2C(O)C34C5CC(C(C)(C)C)C36C(OC(=O)C6O)OC4(C(=O)O5)C12O", "note": "(centres undefined)", "viability, percent of control": "127%"},
      {"compound": "Oc1cc(O)cc(C=Cc2ccc(O)c(O)c2)c1", "Potency": "14.8 µM (active)"},
      {"compound": "Nc1ncnc2c1c(-c1cccc(OCc3ccccc3)c1)cn2C1CC(CN2CCC2)C1", "note": "(centres undefined)", "Potency": "0.332 µM (active)"},
      {"compound": "C=C[C@@H]1CN2CCC1C[C@@H]2C(O)c1ccnc2ccc(OC)cc12", "note": "(some centres undefined)", "viability, percent of control": "78.6%"},
      {"compound": "CCNC(=O)Nc1ccc(Oc2ncnc(N)c2C=NOC)cc1Cl", "Potency": "9.35 µM (active)"},
      {"compound": "CN[C@H]1[C@@H](O[C@@H]2[C@H](O[C@@H]3[C@@H](O)[C@@H](O)[C@@H](N=C(N)N)[C@@H](O)[C@@H]3N=C(N)N)O[C@H](C)[C@@]2(O)C=O)O[C@@H](CO)[C@@H](O)[C@H]1O", "viability, percent of control": "115% [at 15.3 µM]"}
    ]}
  ]
}
